The values below come from PubChem BioAssay AID1240 (Sanford-Burnham Center for Chemical Genomics, 2008).

Out of some 50,000 compounds screened, about 800 (1.6%) showed an effect of 50% or more. The full list was thinned out, with strong results kept by preference.

The target in the assay is Bcl-2-like protein 10 (Homo sapiens) (UniProt Q9HD36). Put plainly: TR3 peptide-Bcl-B binding displacers, biochemical primary FP assay, phenotype converters (AID 1240).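 Note: 0% = Bcl-B with tracer peptide and DMSO and 100% = tracer peptide lacking Bcl-B.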 The following applies: GST-Bcl-B / FITC-TR3 peptide fluorescence polarization; stronger effect = higher value; compound at 3.75 mg/L.
Bcl-2-like protein 10 (Homo sapiens), sequence (Q9HD36 whole entry, looked up): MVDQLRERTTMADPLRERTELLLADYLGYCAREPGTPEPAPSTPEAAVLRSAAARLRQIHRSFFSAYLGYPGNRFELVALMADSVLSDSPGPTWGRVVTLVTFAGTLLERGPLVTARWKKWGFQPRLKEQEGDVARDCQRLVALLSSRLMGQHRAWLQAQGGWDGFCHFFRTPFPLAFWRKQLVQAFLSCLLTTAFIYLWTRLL
Consider `COc1ccc(S(=O)(=O)N(Cc2ccccc2)c2ccccc2C(=O)N2CCOCC2)cc1`, for which the displacement was -1.1%.

Take `C=CCn1c(SCCC)nc2sc3c(c2c1=O)CCc1ccccc1-3`: the displacement is 0.4%.

`CCCC1=NN2C(=N)/C(=C/c3ccc(-c4ccc([N+](=O)[O-])cc4C)o3)C(=O)N=C2S1`: the displacement turned out to be 140%.

Consider `O=C(Nc1ccc2nn(-c3ccc(Cl)cc3)nc2c1)c1ccccc1I`, for which the displacement was found to be 7.4%.

For `CCOC(=O)c1ccc(N/C=C/C(=O)c2ccc(Cl)cc2)cc1`, the displacement is 59.8%.

For `CCOC(=O)c1c(NC(=O)C(Cl)(Cl)Cl)sc2c1CCC2`, the displacement came out at -3.5%.

`COc1cc(/C=C(\C#N)c2nc3ccc(C)cc3[nH]2)cc(OC)c1O`: the displacement is -65.6%.

For the compound `COc1cc([N+](=O)[O-])ccc1-c1ccc(/C=C2\C(=O)NC(=O)N(c3ccc(Cl)cc3)C2=O)o1`, the displacement was 14%.

As to `O=[N+]([O-])c1ccccc1/C=N/N1CCN(Cc2ccc(Cl)cc2)CC1`, the displacement was -1.7%.

For `CC1=NN(C(N)=S)C2(O)CC3C(C12)C3(C)C` (configuration not stated), the displacement worked out at 7.5%.

On to `COc1ccccc1C1CC(c2ccc(F)cc2)=NN1c1ccccc1` (configuration not stated), for which the displacement is 5.4%.

For the compound `O=C1c2ccccc2C(=O)c2c1cccc2S(=O)(=O)Nc1ccc(Cl)cc1`, the displacement is 9.5%.

With `O=C1NC(=S)N/C1=C/c1ccc(-c2cccc(Br)c2)o1`, the displacement was determined as 15.5%.

With `COc1cc(/C=c2/sc3nc4ccccc4n3c2=O)cc(Br)c1OCc1ccccc1`, the displacement amounted to 1.8%.

On to `COc1ccc(CCNC(=O)/C=C\c2ccccc2)cc1OC`, for which the displacement amounted to 6.7%.

With `COC(=O)c1ccc(N2C(=O)c3cccc([N+](=O)[O-])c3C2=O)cc1`, the displacement stood at -0.7%.

Take `Cc1cc(C)cc(N2C(=O)NC(=O)/C(=C\c3ccccc3C)C2=O)c1`: the displacement was 6.3%.

In the case of `Cc1cc(NS(=O)(=O)c2ccc(NC(=O)C(Cl)(Cl)Cl)cc2)nc(C)n1`, the displacement is 1.3%.

Consider `O=C(CCc1ccccc1)Nc1ccc(Br)cc1`, for which the displacement was determined as 9.1%.

Consider `O=C(Nc1ccc2c(c1)Cc1ccccc1-2)c1cc2ccccc2o1`, for which the displacement turned out to be 134%.

Regarding `Cc1cc(Cl)ccc1NS(=O)(=O)c1cccc([N+](=O)[O-])c1`, the displacement is -1.2%.

With `COc1ccc(N=Cc2c(O)n(-c3ccccc3)c(=O)[nH]c2=O)cc1Cl`, the displacement is 113%.

Consider `O=C(COc1ccc(Br)cc1)Nc1ccc2nn(-c3ccc(F)cc3)nc2c1`, for which the displacement amounted to 50.3%.

Turning to `O=c1oc2cc(O)c([N+](=O)[O-])cc2cc1-c1csc(-c2cc3ccccc3oc2=O)n1`, the displacement turned out to be -10%.

With `Cc1ccccc1N1C(=O)c2ccc(C(=O)O)cc2C1=O`, the displacement worked out at -3.3%.

With `CCOC(=O)C1=C(C)N=c2s/c(=C\c3cccs3)c(=O)n2C1c1cccc(OC)c1` (configuration not stated), the displacement is 12.9%.

As to `Cc1ccc(CN2CCN(/N=C/c3ccc(C(=O)O)cc3)CC2)cc1`, the displacement was 16.4%.

Turning to `C=CCN1C(=O)/C(=C/c2cccc(OCc3ccccc3Cl)c2)SC1=S`, the displacement worked out at -4.4%.

In the case of `CN(C)c1ccc(C=Nn2cnnc2)cc1`, the displacement was found to be -7.2%.

Take `Cc1ccc(C=C2C(=O)c3ccccc3C2=O)o1`: the displacement is 10.9%.

Regarding `O=C(O)c1cc(C(=O)O)cc(N2C(=O)c3ccc(Oc4cccc([N+](=O)[O-])c4)cc3C2=O)c1`, the displacement was 3.2%.

Take `CCOC(=O)C(=C/C=C/c1ccccc1)C(=O)OCC`: the displacement is -2.3%.

With `CCOC(=O)c1cccc(NC(=O)COc2ccc([N+](=O)[O-])cc2)c1`, the displacement amounted to 8.1%.

Regarding `O=C(Cn1cc(/C=C2/C(=O)NC(=O)N(c3cccc(Cl)c3)C2=O)c2ccccc21)Nc1ccccc1`, the displacement was determined as 94.7%.

For `Cc1ccc(C(=O)COc2cc(OCC(=O)c3ccc(C)cc3)c3c(C)cc(=O)oc3c2)cc1`, the displacement came out at 10%.

Consider `CCOC(=O)C(=C/C=C1/Sc2ccccc2N1C)C(=O)OCC`, for which the displacement was 131%.

As to `O=C1C(=Cc2ccc(Sc3ccccc3)o2)C(=O)c2ccccc21`, the displacement was found to be 163%.

As for `O=C(CCCN1C(=O)c2cccc3cccc(c23)C1=O)OC/C=C/c1ccccc1`, the displacement was found to be 6.6%.

On to `COc1ccc(C2Nc3ccccc3NC3=C2C(=O)CC(c2ccccc2)C3)c(OC)c1` (configuration not stated), for which the displacement turned out to be 5.9%.

On to `Fc1ccc(-c2ccc(/C=N/n3cnnc3)o2)cc1`, for which the displacement worked out at 7.8%.

`CCc1ccc(N2C(=O)NC(=O)/C(=C\c3ccc(OCC(=O)O)c(OC)c3)C2=O)cc1`: the displacement was 9.9%.

Turning to `O=c1[nH]c(=S)[nH]c2c1C1(CCCC1)Cc1ccccc1-2`, the displacement is -4.2%.

With `COc1ccc(/C=C2/N=C(c3ccc(Br)cc3)OC2=O)cc1`, the displacement came out at 99.4%.

Turning to `Cc1ccccc1OCC(=O)Nc1ccccc1CO`, the displacement was -7.8%.

On to `CCOc1c(I)cc(/C=C2\C(=O)ON=C2c2ccccc2)cc1OC`, for which the displacement is 3.5%.

Regarding `COc1ccc(/C=C\C(=O)C2C(=O)c3ccccc3C2=O)cc1`, the displacement was found to be 122%.

With `CCOc1ccc(C(=O)Nc2ccc3oc(-c4ccncc4)nc3c2)cc1Cl`, the displacement is -9.5%.

Consider `NC(=O)c1ccc(Sc2nc3ccccc3s2)c([N+](=O)[O-])c1`, for which the displacement was 1.4%.

Take `O=C(O)C(Cc1ccccc1)N1C(=O)/C(=C/c2ccc(O)cc2)SC1=S` (configuration not stated): the displacement is -23.7%.

In the case of `COc1ccc(C2=CC(c3cccs3)C=C(c3ccc(OC)cc3)O2)cc1`, the displacement stood at 162%.

Consider `O=C1OC(c2cccc(Cl)c2)=N/C1=C\c1ccc(OC(=O)c2cccc([N+](=O)[O-])c2)cc1`, for which the displacement amounted to 71.9%.

In the case of `N#CC(C#N)=Cc1cn(CC(=O)Nc2ccccc2)c2ccccc12`, the displacement came to -17.6%.

`Cc1ccc(NS(=O)(=O)c2ccc([N+](=O)[O-])cc2)cc1`: the displacement was 15.1%.

Turning to `COc1ccc(N2C(=O)NC(=O)/C(=C/c3ccc(-c4cccc([N+](=O)[O-])c4)o3)C2=O)cc1`, the displacement is -12.5%.

With `CCOc1cc(/C=C2/SC(=S)N(C)C2=O)ccc1OC(=O)c1ccc(F)cc1`, the displacement turned out to be 13.6%.

As to `Cc1ccc(OCC(=O)Nc2cc(Cl)cc(Cl)c2)cc1`, the displacement was 12.4%.

Regarding `O=C1NC(=O)/C(=C\c2cc3c(cc2[N+](=O)[O-])OCO3)S1`, the displacement was 6.8%.

Consider `Cc1nn(Cc2cccc(Cl)c2)c(N)c1-c1ccccc1`, for which the displacement amounted to -9%.

`CC1=C(C#N)c2nc(N)c(C#N)c(C)c2/C1=C\c1ccc(C)o1`: the displacement is -4.4%.

With `CCCCc1ccc(/C=C2/C(=O)ON=C2c2ccccc2)s1`, the displacement was 40.8%.

In the case of `Cc1occc1C(=O)N/N=C/c1ccccc1`, the displacement is 4.2%.

Take `Cn1nnnc1SCC(=O)Nc1ccc2c(c1)oc1ccccc12`: the displacement amounted to 87%.

As for `O=C(/C=C\Nc1ccc2c(c1)OCO2)c1ccc2c(c1)OCO2`, the displacement is 104%.

For the compound `CCC1=NN2C(=N)/C(=C/c3ccc(-c4ccc(C)c(Cl)c4)o3)C(=O)N=C2S1`, the displacement was 3.9%.

With `CC(=O)Oc1ccc2c(c1)oc(=O)c1c3cc(OC(C)=O)c(OC(C)=O)cc3oc21`, the displacement is 12.7%.

With `CC(=O)NC1=NC(=O)/C(=C\c2ccc(Cl)c(Cl)c2)S1`, the displacement amounted to -13.5%.

`O=C(Nc1ccc2c(c1)OCO2)C(=O)Nc1ccc2c(c1)OCO2`: the displacement was 21.3%.
